Test results as given in PubChem BioAssay (NCATS).
Several values for one entry are separate records, joined by “and”; a condition that tells them apart may be missing. Equal entries are not always repeated. Records with an inconclusive call do not appear. Entries that show only a call come without a potency. Where a structure was tested more than once in an assay, its records may differ in their call. Activity calls are given as the source filed them. Unless noted, calls come from the whole dose curve.

What was measured:
[1] = Validation screen for inhibitors of Lassa infection (AID 463096); note: potency is the fitted concentration of half-maximal effect
[2] = qHTS for Inhibitors of the Functional Ribonucleoprotein Complex (vRNP) of Lassa (LASV) Arenavirus: LASV Primary Screen - GLuc reporter signal (AID 1347082; calls by dose curve; tested in HEK293 reporter line; note: nearly all actives have a fitted effect of over 60% in size; note: potency is the fitted concentration of half-maximal effect)
[3] = qHTS for Inhibitors of the Functional Ribonucleoprotein Complex (vRNP) of Lassa (LASV) Arenavirus: Viability assay - alamar blue signal for LASV Primary Screen (AID 1347083; calls by dose curve; tested in HEK293 reporter line; note: nearly all actives have a fitted effect of over 80% in size; note: potency is the fitted concentration of half-maximal effect)
[4] = qHTS for Inhibitors of the Functional Ribonucleoprotein Complex (vRNP) of Lymphocytic Choriomeningitis Arenaviruses (LCMV): Viability assay - alamar blue signal for LCMV Primary Screen (AID 1347085; calls by dose curve; tested in HEK293 reporter line; note: nearly all actives have a fitted effect of over 80% in size; note: potency is the fitted concentration of half-maximal effect)
[5] = target: Nucleoprotein (Lymphocytic choriomeningitis virus (strain Armstrong)) (UniProt P09992); test: qHTS for Inhibitors of the Functional Ribonucleoprotein Complex (vRNP) of Lymphocytic Choriomeningitis Arenaviruses (LCMV): LCMV Primary Screen - GLuc reporter signal (AID 1347086); note: nearly all actives have a fitted effect of over 70% in size; note: potency is the fitted concentration of half-maximal effect
Sequence of Nucleoprotein (Lymphocytic choriomeningitis virus (strain Armstrong)) (P09992 whole entry, looked up): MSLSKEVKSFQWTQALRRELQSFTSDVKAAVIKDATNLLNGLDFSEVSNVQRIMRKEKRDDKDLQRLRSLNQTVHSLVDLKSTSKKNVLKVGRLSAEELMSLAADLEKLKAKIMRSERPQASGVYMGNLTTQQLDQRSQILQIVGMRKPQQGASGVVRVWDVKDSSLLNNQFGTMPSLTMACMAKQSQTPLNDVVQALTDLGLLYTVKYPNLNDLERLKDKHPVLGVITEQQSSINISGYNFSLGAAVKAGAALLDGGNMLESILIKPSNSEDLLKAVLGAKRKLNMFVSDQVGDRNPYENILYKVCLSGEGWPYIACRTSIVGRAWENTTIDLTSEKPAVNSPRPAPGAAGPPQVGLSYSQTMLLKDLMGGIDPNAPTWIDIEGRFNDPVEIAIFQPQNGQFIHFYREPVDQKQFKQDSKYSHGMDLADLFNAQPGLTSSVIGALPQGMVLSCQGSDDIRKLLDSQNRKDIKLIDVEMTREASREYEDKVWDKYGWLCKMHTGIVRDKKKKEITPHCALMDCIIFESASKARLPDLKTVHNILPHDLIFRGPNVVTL

[6] = Primary qHTS for Huh7 cytotoxicity: counterscreen for inhibitors of MERS-S pseudotyped particle cell entry (AID 1479147); conditions: outcome: dose series up to 57.1 µM unless noted
[7] = Primary qHTS for Vero E6 cytotoxicity: counterscreen for inhibitors of SARS-S pseudo-typed particle cell entry (AID 1479150); conditions: outcome: dose series up to 57.1 µM unless noted
[8] = Cytotoxicity counterscreen for inhibitors of SARS-CoV-2 cell entry (AID 1645845); note: nearly all actives have a fitted effect of over 50% in size; note: potency is the fitted concentration of half-maximal effect
Method in brief: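 48 h compound treatment (after 1 h preincubation), HEK293-ACE2 cells, 37 C/5% CO2; ATP luminescence endpoint; normalized to cell wells and media blanks.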

[9] = Primary qHTS for inhibitors of MERS-S pseudo-typed particle cell entry (AID 1479149); note: nearly all actives have a fitted effect of over 60% in size
[10] = Primary qHTS to identify inhibitors of SARS-CoV-2 cell entry (AID 1645846); conditions: activity change, negative = inhibition: at 57.1 µM (top of the series) unless noted; note: nearly all actives have a fitted effect of over 45% in size
Method in brief: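 HEK293 cells stably expressing human ACE2, pre-treated 1 h with compound, then infected with MLV particles pseudotyped with Wuhan-Hu-1 spike (C-terminal 19-aa truncation). Luciferase luminescence after 48 h at 37 °C, normalised to spike PP and bald PP.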

[11] = target: Alpha-galactosidase (Coffea arabica) (UniProt Q42656); test: Counterscreen for Glucocerebrosidase Inhibitors: qHTS Assay for Coffee Bean alpha-Galactosidase at pH 4.5 (AID 957; active = well fitted curve in the direction sought with a large enough effect; an effect the other way counts as inactive or inconclusive)
Sequence of Alpha-galactosidase (Coffea arabica) (Q42656 whole entry, looked up): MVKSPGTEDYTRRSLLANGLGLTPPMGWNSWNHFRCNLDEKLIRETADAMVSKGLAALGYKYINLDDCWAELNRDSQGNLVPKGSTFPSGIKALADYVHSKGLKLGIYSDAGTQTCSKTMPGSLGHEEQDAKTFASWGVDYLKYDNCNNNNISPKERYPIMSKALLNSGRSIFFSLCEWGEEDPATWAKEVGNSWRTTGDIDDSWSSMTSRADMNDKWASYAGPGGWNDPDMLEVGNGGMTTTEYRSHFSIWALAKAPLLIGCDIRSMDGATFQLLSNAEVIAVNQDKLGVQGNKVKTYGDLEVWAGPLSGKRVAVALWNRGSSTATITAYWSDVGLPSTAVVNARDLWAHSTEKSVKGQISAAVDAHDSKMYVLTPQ
Method in brief: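 AC50 values derive from Hill-equation modeling of concentration-response data, normalized to no-enzyme and full-activity controls. The pH 4.5 citrate assay used 2 nM coffee bean enzyme and 80 uM fluorogenic substrate for 20 min.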

[12] = target: Alpha-galactosidase (Coffea arabica) (UniProt Q42656); test: Counterscreen for Glucocerebrosidase Inhibitors: qHTS Assay for Coffee Bean alpha-Galactosidase at pH 5.9 (AID 998; active = well fitted curve in the direction sought with a large enough effect; an effect the other way counts as inactive or inconclusive)
Method in brief: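 Compounds were titrated from 0.7 nM to 77 uM against green coffee bean alpha-galactosidase (2 nM) using 80 uM fluorogenic 4-methylumbelliferyl substrate. After 20 min at room temperature, reactions were stopped at pH 10 and read by fluorescence.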

[13] = Inducers of the Endoplasmic Reticulum Stress Response (ERSR) in human glioma: Validation (AID 504836; active = well fitted curve in the direction sought with a large enough effect; an effect the other way counts as inactive or inconclusive)
Method in brief: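 ERSR induction read as luciferase luminescence (Bright-Glo, 10 min at room temperature) in stably transfected human U87-MG glioma cells exposed to compounds for 16 h, using GRP78 as sensor.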

[14] = Primary qHTS for inhibitors of SARS-S pseudo-typed particle cell entry (AID 1479145); note: nearly all actives have a fitted effect of over 45% in size
[15] = qHTS profiling of the MIPE4 collection as inhibitors of Plasmodium falciparum (3D7) proliferation (AID 743344; call rule not given here); conditions: P. falciparum 3D7 in erythrocytes, SYBR Green DNA fluorescence, 72 h; at 28.5 µM (top of the series) unless noted
Method in brief: (§1)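 Erythrocytes infected with P. falciparum (0.3% parasitemia, 2.5% hematocrit) incubated with compounds 72 h at 37 C, 5% CO2. Lysis with saponin/Triton buffer containing SYBR Green I, overnight at room temperature in the dark; DNA fluorescence (485/535 nm) normalised to 0.29 uM artemisinin and DMSO.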

[16] = qHTS profiling of the MIPE4 collection as inhibitors of Plasmodium falciparum (DD2) proliferation (AID 743345; call rule not given here); conditions: P. falciparum Dd2 in erythrocytes, SYBR Green DNA, 72 h; at 28.5 µM (top of the series) unless noted
Method in brief: as §1

[17] = qHTS profiling of the MIPE4 collection as inhibitors of Plasmodium falciparum (HB3) proliferation (AID 743347; call rule not given here); conditions: P. falciparum HB3 in erythrocytes, SYBR Green DNA, 72 h; at 28.5 µM (top of the series) unless noted
Method in brief: as §1

SMILES: COc1ccc(CCN(C)CCCC(C#N)(c2ccc(OC)c(OC)c2)C(C)C)cc1OC (stereo unspecified)
- outcome [1]: inactive
- Potency [2]: inactive
- Potency [3]: inactive
- Potency [4]: inactive
- Potency [5]: inactive
- outcome [6]: inactive
- outcome [7]: inactive
- Potency [8]: inactive

SMILES: Cc1ccccc1O
- Potency [2]: inactive
- Potency [3]: inactive
- Potency [4]: inactive
- Potency [5]: inactive
- outcome [6]: inactive
- Potency [9]: inactive
- outcome [7]: inactive
- activity change, negative = inhibition [10]: -10.9% [at 114 µM]

SMILES: CO[C@H]1[C@@H](O)[C@H](N)[C@@H](O[C@H]2O[C@H]([C@H](C)N)CC[C@H]2N)[C@H](O)[C@@H]1N(C)C(=O)CN
- Potency [2]: inactive
- Potency [3]: inactive
- Potency [4]: inactive
- Potency [5]: inactive
- outcome [6]: inactive
- Potency [9]: inactive
- outcome [7]: inactive
- Potency [8]: inactive
- activity change, negative = inhibition [10]: -5.5%

SMILES: COc1ccc(/C=C/C(=O)Nc2ccccc2C(=O)O)cc1OC
- outcome [11]: inactive
- outcome [12]: inactive
- Potency [1]: 2820 nM (active)
- outcome [13]: inactive
- Potency [2]: inactive
- Potency [3]: inactive
- Potency [4]: inactive
- Potency [5]: inactive
- outcome [6]: inactive
- Potency [9]: inactive
- outcome [7]: inactive
- Potency [8]: 17.8 µM (active) and inactive
- activity change, negative = inhibition [10]: -78.6% and -67.4%

SMILES: O=C1c2c(O)cccc2[C@@H]([C@@H]2O[C@H](CO)[C@@H](O)[C@H](O)[C@H]2O)c2cc(CO)cc(O)c21
- Potency [2]: inactive
- Potency [3]: inactive
- Potency [4]: inactive
- Potency [5]: inactive
- outcome [6]: inactive
- Potency [9]: inactive
- outcome [7]: inactive
- Potency [8]: inactive
- activity change, negative = inhibition [10]: -0.84%

SMILES: N#CC(c1ccc(Cl)cc1)c1c(Cl)cc(-n2ncc(=O)[nH]c2=O)cc1Cl (stereo unspecified)
- Potency [2]: inactive
- Potency [3]: inactive
- Potency [4]: inactive
- Potency [5]: inactive
- outcome [6]: inactive
- outcome [7]: inactive
- Potency [8]: inactive

SMILES: NCCCC(=O)O
- outcome [11]: inactive
- outcome [12]: inactive
- outcome [13]: inactive
- Potency [2]: inactive
- Potency [3]: inactive
- Potency [4]: inactive
- Potency [5]: inactive
- Potency [14]: inactive

SMILES: Nc1ncnc2c1ncn2[C@@H]1O[C@H](COP(=O)(O)OP(=O)(O)OP(=O)(O)O)[C@@H](O)[C@H]1O
- Potency [2]: inactive
- Potency [3]: inactive
- Potency [4]: inactive
- Potency [5]: inactive
- outcome [14]: inactive [at 0.573 µM]
- activity change, negative = cytotoxicity [6]: -18.7% [at 0.573 µM] (inactive)
- activity change, negative = inhibition [9]: -11.5% [at 0.573 µM] (inactive)
- activity change, negative = cytotoxicity [7]: -8.27% [at 0.573 µM] (inactive)

SMILES: CN(C)CCCN1c2ccccc2CCc2ccccc21
- outcome [11]: inactive
- outcome [12]: inactive
- Potency [2]: inactive
- Potency [3]: inactive
- Potency [4]: inactive
- Potency [5]: inactive
- outcome [6]: inactive
- outcome [7]: inactive
- Potency [8]: inactive

SMILES: CC(=O)O[C@H]1Cc2ccccc2N(C(N)=O)c2ccccc21
- Potency [2]: inactive
- Potency [3]: inactive
- Potency [4]: inactive
- Potency [5]: inactive
- outcome [6]: inactive
- Potency [9]: inactive
- outcome [7]: inactive
- Potency [8]: inactive
- activity change, negative = inhibition [10]: -29.9%

SMILES: CCc1cc2c(cc1N1CCC(N3CCOCC3)CC1)C(C)(C)c1[nH]c3cc(C#N)ccc3c1C2=O
- Potency [2]: inactive
- Potency [3]: inactive
- Potency [4]: inactive
- Potency [5]: inactive
- outcome [6]: inactive
- Potency [9]: inactive
- outcome [7]: inactive
- Potency [8]: inactive
- Potency [10]: inactive
- activity change, negative = inhibition [10]: -34.9% [at 27.1 µM]

SMILES: Cc1ccc(NC(=O)C2(c3ccc4c(c3)OC(F)(F)O4)CC2)nc1-c1cccc(C(=O)O)c1
- Potency [2]: 38.5 nM (active)
- Potency [3]: 43.2 nM (active)
- Potency [4]: 68.5 nM (active)
- Potency [5]: 21.7 nM (active)
- outcome [6]: inactive
- Potency [9]: inactive
- outcome [7]: inactive
- Potency [8]: inactive
- Potency [10]: inactive
- activity change, negative = inhibition [10]: -24.6%

SMILES: COc1ccc(CC2c3cc(OC)c(OC)cc3CC[N+]2(C)CCC(=O)OCCCCCOC(=O)CC[N+]2(C)CCc3cc(OC)c(OC)cc3C2Cc2ccc(OC)c(OC)c2)cc1OC (stereo unspecified)
- activity change, negative = inhibition [2]: -1.71% [at 11.5 µM] (inactive)
- activity change, negative = reduced viability [3]: -21.5% [at 11.5 µM] (inactive)
- activity change, negative = lower viability [4]: 2.32% [at 11.5 µM] (inactive)
- activity change, negative = inhibition [5]: -0.768% [at 11.5 µM] (inactive)
- Potency [14]: inactive
- outcome [6]: inactive
- Potency [9]: inactive
- activity change, negative = inhibition [10]: -27% and -4%

SMILES: CC(C)COC(=O)OCN1C(=O)CN(CCN2CC(=O)N(COC(=O)OCC(C)C)C(=O)C2)CC1=O
- outcome [11]: inactive
- outcome [12]: inactive
- Potency [1]: inactive
- outcome [13]: inactive
- Potency [2]: inactive
- Potency [3]: inactive
- Potency [4]: inactive
- Potency [5]: inactive
- outcome [6]: inactive
- Potency [9]: inactive
- outcome [7]: inactive
- Potency [8]: inactive
- activity change, negative = inhibition [10]: -21.8%

SMILES: N[C@@H](CC(=O)N1CCn2c(nnc2C(F)(F)F)C1)Cc1cc(F)c(F)cc1F
- Potency [2]: inactive
- Potency [3]: inactive
- Potency [4]: inactive
- Potency [5]: inactive
- outcome [6]: inactive
- Potency [9]: inactive
- outcome [7]: inactive
- Potency [8]: inactive
- activity change, negative = inhibition [10]: -27.8%

SMILES: Nc1cccc2c1C(=O)N(C1CCC(=O)NC1=O)C2=O (stereo unspecified)
- Potency [2]: inactive
- Potency [3]: inactive
- Potency [4]: inactive
- Potency [5]: inactive
- outcome [6]: inactive
- Potency [9]: inactive
- outcome [7]: inactive
- Potency [8]: inactive
- activity change, negative = inhibition [10]: -12.7%

SMILES: NCCCNCCCCNC(=O)C(O)NC(=O)CCCCCCN=C(N)N (stereo unspecified)
- Potency [2]: inactive
- Potency [3]: inactive
- Potency [4]: inactive
- Potency [5]: inactive
- outcome [6]: inactive
- Potency [9]: inactive
- outcome [7]: inactive
- Potency [8]: inactive

SMILES: CC(=O)[C@H]1CC[C@H]2[C@@H]3CCC4=CC(=O)CC[C@]4(C)[C@H]3CC[C@]12C
- outcome [11]: inactive
- outcome [12]: inactive
- Potency [1]: inactive
- outcome [13]: inactive
- parasite growth, % of DMSO control [15]: 38.5%
- parasite growth remaining, % of DMSO control (lower = more inhibition) [16]: 85%
- growth, % of control [17]: 31%
- Potency [2]: inactive
- Potency [3]: inactive
- Potency [4]: inactive
- Potency [5]: inactive
- outcome [6]: inactive
- outcome [7]: inactive

SMILES: CC(=O)Nc1cccc(-n2c(=O)n(C3CC3)c(=O)c3c(Nc4ccc(I)cc4F)n(C)c(=O)c(C)c32)c1
- Potency [2]: inactive
- Potency [3]: inactive
- Potency [4]: inactive
- Potency [5]: inactive
- outcome [6]: inactive
- Potency [9]: inactive
- outcome [7]: inactive
- Potency [8]: inactive
